The source of these data is PubChem BioAssay AID894 (National Center for Advancing Translational Sciences (NCATS), 2007).

“And” between values parts separate entries of the source, which are not always exact repeats. Identical values can stand only once. The whole screen tested about 150,000 compounds, of which about 6,500 (4.3%) were called active. Roughly 12% stayed inconclusive and do not appear here. This is one part of a sample in which actives are shown more often than they occur. A number with no mark means an inactive call. Calls come from the whole dose curve; as a rule, active = well fitted inhibition curve with a large enough effect (not every such curve was filed as active); inconclusive = small, poorly fitted or top-dose-only effect, or another doubt; inactive = no such curve, though single readings can be large or run the other way.
% is set by controls: 0 for no effect and ±100 for the full control effect; potency is the fitted concentration of half-maximal effect.

Sequence of 15-hydroxyprostaglandin dehydrogenase [NAD(+)] (Homo sapiens) (P15428 whole entry, looked up): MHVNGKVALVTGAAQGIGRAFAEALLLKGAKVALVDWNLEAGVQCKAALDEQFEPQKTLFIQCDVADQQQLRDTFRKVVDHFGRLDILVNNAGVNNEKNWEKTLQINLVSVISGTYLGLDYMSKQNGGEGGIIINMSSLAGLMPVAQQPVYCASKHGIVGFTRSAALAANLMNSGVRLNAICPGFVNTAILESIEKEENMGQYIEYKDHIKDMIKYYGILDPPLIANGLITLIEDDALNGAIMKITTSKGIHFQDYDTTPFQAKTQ

The target in this experiment is 15-hydroxyprostaglandin dehydrogenase [NAD(+)] (Homo sapiens) (UniProt P15428). Description: qHTS Assay for Inhibitors of HPGD (15-Hydroxyprostaglandin Dehydrogenase). The following applies: purified HPGD, NADH fluorescence kinetic, PGE2 substrate; activity change, negative = inhibition: active compounds read low. The text has this:
Human 15-Hydroxyprostaglandin dehydrogenase (HPGD) catalyzes the inactivation of prostaglandin E2, and plays a major role in cancer biology by antagonizing the oncogenic potential of cyclooxygenase type 2 (COX2). Assays are available, based on absorbance/fluorescence increase of NADH with the substrate 15-OH prostaglandin E2. References 1. Myung SJ, Rerko RM, Yan M, Platzer P, Guda K, Dotson A, Lawrence E, Dannenberg AJ, Lovgren AK, Luo G, Pretlow TP, Newman RA, Willis J, Dawson D, Markowitz SD. 15-Hydroxyprostaglandin dehydrogenase is an in vivo suppressor of colon tumorigenesis. […] 2. Yan M, Rerko RM, Platzer P, Dawson D, Willis J, Tong M, Lawrence E, Lutterbaugh J, Lu S, Willson JK, Luo G, Hensold J, Tai HH, Wilson K, Markowitz SD. 15-Hydroxyprostaglandin dehydrogenase, a COX-2 oncogene antagonist, is a TGF-beta-induced suppressor of human gastrointestinal cancers. Proc Natl Acad Sci U S A. 2004 Dec 14;101(50):17468-73. 3. Yang L, Amann JM, Kikuchi T, Porta R, Guix M, Gonzalez A, Park KH, Billheimer D, Arteaga CL, Tai HH, Dubois R, Carbone DP, Johnson DH. Inhibition of Epidermal Growth Factor Receptor Signaling Elevates 15-Hydroxyprostaglandin Dehydrogenase in Non-Small-Cell Lung Cancer. Cancer Res. 2007 Jun 15;67(12):5587-5593. Inhibition of HPGD activity was screened by utilizing prostaglandin as an electron donor and NAD+ as an electron acceptor/cofactor. An increase in the fluorescence intensity due to conversion of NAD+ to NADH was used to measure the enzyme activity. NIH Chemical Genomics Center [NCGC] Structural Genomics Consortium [SGC]
Buffer: 50 mM Tris-HCl, 0.01% Tween 20, pH 8. Enzyme Buffer: 50 mM Tris-HCl, 0.5 mM NAD+ and 0.01% Tween 20, pH 8. Reagents/Controls: Buffer in columns 3 and 4 as negative control (no enzyme). Substrate/cofactor solution: 1 mM NAD+ and 30 uM prostaglandin (Sigma, prostaglandin E2, # P5640) final concentrations dispensed throughout the plate. Enzyme: 20 nM HPGD final concentration in columns 1, 2, 5-48. Column 1 and 2 is neutral (100% activity). A titration of control inhibitor GW5074 (G6416 Sigma-Aldrich, St. Louis, MO) top concentration 10 mM in DMSO, then 1:2 dilution for a total of 16 concentrations in duplicate) was pin-transferred into column 2. Assay Steps: Three uL of enzyme were dispensed to 1536-well Greiner black solid bottom plates. Compounds and control inhibitor (23 nL) were transferred via Kalypsys PinTool. The plates were incubated for 15 min at room temperature, and then 1 uL of substrate/cofactor solution was added to start the reaction. The plates were immediately transferred to and read 5 times every 30 seconds on ViewLux High-throughput CCD imager (Perkin-Elmer) using 360 nm excitation and 450 nm emission fluorescence protocol. The fluorescence intensity difference between the last and the first time points was used to compute reaction progress.
(In general: qHTS replaces the single test concentration by a dilution series.)
As to `CC(=O)c1c(O)c(C)c(O)c(Cc2c(O)c3c(c(C(=O)/C=C/c4ccccc4)c2O)OC(C)(C)C=C3)c1O`, the activity change, negative = inhibition was -19.2% and -15.4%. The same measure, in the same setting: the value for `CCCCC/C=C\C/C=C\C/C=C\CCCCCCC(=O)NCCO` was -7.26% and -18.7%.

On to `CC(C)(c1ccc(OC[C@@H]2CO2)cc1)c1ccc(OC[C@H]2CO2)cc1`, for which the Potency was 12.6 µM (active).

Regarding `Cc1nc2nc(C)c(CCC(=O)N3CCC4(CC3)OCCO4)c(C)n2n1`, the activity change, negative = inhibition was -4.62%.

With `O=C(C1CC(=O)N(C2CCCC2)C1)N1CCC2(CC1)OCCO2` (configuration not stated), the activity change, negative = inhibition was 6.18%. On the same count and under the same terms, to `Nc1ccc([N+](=O)[O-])cc1` belongs -4.46%. Regarding `CC(=O)NBr`, the activity change, negative = inhibition is -7.45%. With `Clc1ccccc1`, the activity change, negative = inhibition was -8.83%. Same read-out and setting: to `CCC1(c2ccccc2)C(=O)NC(=O)N(C)C1=O` (configuration not stated) belongs -4.89%. Take `COC(=O)c1ccc2[se]c(CC3CCCCC3)c(I)c2c1`: the activity change, negative = inhibition was -2.23%.

For the compound `Cc1cccc2c3c(ccc12)C1=C(C(=O)C3=O)C(C)CO1` (configuration not stated), the Potency was 17.8 µM (active).

Turning to `CN(C)C1C(=O)C(C(N)=O)=C(O)[C@@]2(O)C(=O)C3=C(O)c4c(O)cccc4[C@@](C)(O)C3C[C@@H]12` (some centres not stated), the activity change, negative = inhibition was -15.2%. The same measure, in the same setting: the value for `CC(C)N(CC#CCC1(O)c2ccccc2-c2ccccc21)C(C)C` was -8.59%; that for `Cc1ccc(Cn2c(C)c3cnn(CC(=O)N4CCC5(CC4)OCCO5)c(=O)c3c2C)cc1` was -21.8%. Still for that read-out and setting: to `CCCCCCCCc1[se]c2ccccc2c1Br` belongs 1.04%.

For the compound `N[C@H](Cc1o[nH]c(=O)c1Cl)C(=O)O`, the activity change, negative = inhibition was 0.654%. Regarding `C/C(=C\C=C/[C@@H](C)C(=O)O)[C@H]1CN[C@H](C(=O)O)[C@@H]1CC(=O)O`, the activity change, negative = inhibition was -11.8%.

`CNC(=S)N/N=C1\C2CN3CCN(C2)CC1(c1ccccc1)C3`: the activity change, negative = inhibition was 4.55%.

In the case of `NCCc1c[nH]c2ccc(O)cc12`, the activity change, negative = inhibition is -4.55% and -5.27% and -12.4%.

Regarding `COC(=O)N(c1ccc(OC)cc1)P1(=S)OCCC(C)O1` (configuration not stated), the Potency was 4.47 µM (active). Regarding `O=C(O)C1C2CCC(O2)C1C(=O)O` (configuration not stated), the activity change, negative = inhibition was -2.85%. Take `C[C@@]12CCC3C(CC[C@@H]4CC(O)CC[C@@]34C)C1CCC2O` (some centres not stated): the activity change, negative = inhibition is -3.43%.

In the case of `Cc1ccnc(-n2c(C)cc(/C=C3\C(=O)NC(=S)N(C)C3=O)c2C)c1`, the Potency was 20 µM (active). As for `OC(Cn1c2ccccc2c2ccccc21)C[n+]1ccccc1` (configuration not stated), the activity change, negative = inhibition is -3.99%. Still for that read-out and setting: to `CC(=O)O[C@H]1CC[C@@]2(C)[C@@H](CC[C@H]3[C@H]2CC(=O)[C@]2(C)[C@@H]3C[C@@H](N3CC3)[C@H]2C(C)=O)C1` belongs -8.48%; to `CC(C)CC(C)Nc1ccc(Nc2ccccc2)cc1` (configuration not stated), -6.53%.

Take `CNCC[C@H](Oc1ccc(C(F)(F)F)cc1)c1ccccc1`: the activity change, negative = inhibition was -9.03% and -8.03% and -3.66%. As for `c1csc(CN2CC3(CCNCC3)C2)n1`, the activity change, negative = inhibition was -15.7%. Take `C=CCSSCC=C`: the Potency was 8.91 µM (active). `C[C@H](Br)C(=O)N[C@H](CO)C(=O)O`: the activity change, negative = inhibition was -10.5%.

Consider `CCOC(=O)c1ncn2c1[C@@H]1CCCN1C(=O)c1cc(OC)ccc1-2`, for which the activity change, negative = inhibition is -9.65%.

Consider `Cc1ccc(N(C)C(=O)Oc2cccc3ccc(C)nc23)cc1`, for which the activity change, negative = inhibition was -1.1%.

With `CCCCC/C=C\C/C=C\C/C=C\C=C\[C@H](CCCC(=O)O)OO`, the activity change, negative = inhibition is -9.41%. In the case of `O=[N+]([O-])c1ccc(Cl)c(Cl)c1`, the activity change, negative = inhibition was -4.16%. Same read-out and setting: the value for `CCN1C[C@]2(C)CC[C@H](O)[C@@]34[C@@H]5CC6[C@@H](OC)C[C@@](O)([C@@H]5[C@@H]6O)[C@H](C[C@@H]23)[C@H]14` was -6.3%.

As to `CCN(CC)C(=O)c1ccc(NC(=O)c2cc(-n3cnnc3)ccc2Cl)cc1`, the Potency is 1.41 µM (active). In the case of `c1ccc(Cc2nn3c(Cn4cnc5ccccc54)nnc3s2)cc1`, the Potency is 7.08 µM (active). Take `COC1=C[C@]23CCCN2CCc2cc4c(cc2[C@@H]3[C@@H]1O)OCO4`: the activity change, negative = inhibition was -6.42%. On the same count and under the same terms, the value for `CC(Cl)Cl` was -8.77%; that for `NCCc1ccc(S(=O)(=O)F)cc1` was -8.88%.

Regarding `Cc1cccc(-n2c(C)nc3cc(C(=O)N4CCC5(CC4)OCCO5)ccc32)c1`, the Potency was 14.1 µM (active). Regarding `CCC(=NCc1ccco1)c1c(O)n(Cc2ccccc2)c(=O)[nH]c1=O`, the Potency is 15.8 µM (active). Regarding `CC(=C1C(=O)c2ccccc2C1=O)N1CCN(CCN=Cc2c(O)n(C)c(=O)n(C)c2=O)CC1`, the activity change, negative = inhibition is -26.9%.

Take `O=C(OCC1O[C@@H](OC(=O)c2cc(O)c(O)c(O)c2)[C@@H](OC(=O)c2cc(O)c(O)c(O)c2)[C@@H](OC(=O)c2cc(O)c(O)c(O)c2)[C@@H]1OC(=O)c1cc(O)c(O)c(O)c1)c1cc(O)c(O)c(O)c1` (some centres not stated): the Potency was 10 µM (active). As for `COc1c(O)ccc2c1-c1c3c(cc4c1C(C2)N(C)CC4)OCO3` (configuration not stated), the activity change, negative = inhibition is -4.96%. The same measure, in the same setting: to `C1CC[C@H]([C@@]23C[C@H](C[C@H]4CCCN[C@H]42)[C@@H]2CCCCN2C3)NC1` belongs -4.36%; to `COc1cc(C(c2c(O)c3ccccc3oc2=O)c2c(C)n(C)n(-c3ccccc3)c2=O)ccc1O` (configuration not stated), -3.16%.
